Luciferase inh: firefly luciferase inhibition; purified firefly luciferase, luminescence, 8 min; Potency, µM (highest dose often 57.1 µM), without a hit: at the top dose activity change, negative = inhibition, actives largely listed as inhibitors; 2.2% of 72,000 active; AID 411; also: nearly all actives have a fitted effect of over 40% in size
Target sequence (P08659 whole entry, looked up): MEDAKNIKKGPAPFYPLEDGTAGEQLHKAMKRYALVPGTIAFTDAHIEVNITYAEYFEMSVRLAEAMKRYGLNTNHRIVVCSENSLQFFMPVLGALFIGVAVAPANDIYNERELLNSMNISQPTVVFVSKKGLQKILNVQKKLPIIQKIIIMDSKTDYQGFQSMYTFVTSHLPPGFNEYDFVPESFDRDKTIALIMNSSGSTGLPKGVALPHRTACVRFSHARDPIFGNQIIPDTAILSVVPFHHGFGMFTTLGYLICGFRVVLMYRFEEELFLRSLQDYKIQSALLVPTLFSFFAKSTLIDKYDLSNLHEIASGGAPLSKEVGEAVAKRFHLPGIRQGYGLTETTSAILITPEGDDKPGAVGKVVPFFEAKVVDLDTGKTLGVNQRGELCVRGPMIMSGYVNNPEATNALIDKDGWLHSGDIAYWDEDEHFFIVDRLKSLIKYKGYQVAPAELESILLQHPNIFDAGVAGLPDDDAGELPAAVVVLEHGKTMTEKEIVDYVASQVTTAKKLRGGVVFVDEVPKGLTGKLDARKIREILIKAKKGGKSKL
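Luminescence read-out after 8 min at room temperature; enzyme reaction used luciferin plus 10 uM ATP (linear range) in imidazole buffer pH 7.2 with KCl, MgCl2, Tween 20 and BSA. Each sample was run as a titration.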
p53ts 39C kill: p53ts cell cytotoxicity, nonpermissive temperature; AID 902; 1.5% of 130,000 active; Potency, µM (doses to about 46.1 µM), inactives show at the top dose activity change, negative = cell killing, actives largely listed as cytotoxic; H1299-p53A138V viability at 39C, ATP luminescence, 24 h; also: nearly all actives have a fitted effect of over 55% in size
p53ts 32C kill: p53ts cell cytotoxicity, permissive temperature | Potency, µM (top dose mostly 46.1 µM), without a hit: top-dose activity change, negative = cytotoxicity, usual class: cytotoxic | AID 924 | 0.93% of 130,000 active | H1299-p53A138V at 32C, ATP luminescence viability, 24 h;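 also: 0% = DMSO and -100% = full killing by reference compound; nearly all actives have a fitted effect of over 55% in size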
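ATP-content luminescence (ATPlite) read-out after 24 h compound exposure at 32C in H1299-p53A138V cells (600/well). Tested up to 46 uM. Normalized to DMSO (0%) and 100 uM tamoxifen (100% killing); Hill-fit AC50.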
* = called active by the depositor; ? = inconclusive; · = not tested or not shown; [ ] = remark or other dose. In the library only some 2.5% were active in any assay of this set; here they are far more common. Calls follow the shape of the dose curve; as a rule, active = well fitted curve in the direction sought with a large enough effect; inconclusive = small, poorly fitted or top-dose-only effect, or another doubt; inactive = no such curve, though single readings can be large; an effect the other way counts as inactive or inconclusive. Unless noted, % is scaled to controls: 0 for no effect and ±100 for the full control effect; potency is read from the fitted curve at half-maximal effect.

SMILES	Luciferase inh	p53ts 39C kill	p53ts 32C kill
CCc1ccc(-n2nc(CO)c(C(=O)NCC(c3ccccc3)c3ccccc3)n2)cc1	·	-26%	-1%
CCOc1ccc2nc(Cl)c(C3CC(c4ccccc4)=NN3C(=O)CCC(=O)O)cc2c1 (stereo not drawn)	·	20%	-2%
COc1ccc(CC(=O)Nc2cccc(-c3nnc(-c4ccc(C)cc4)o3)c2)cc1OC	3.2µM*	-9%	?
O=C1c2ccccc2N(Cc2ccc(Cl)cc2)C2=NCCN12	·	7%	8%
O=C(Nc1ccc2nc(-c3ccccc3)oc2c1)c1ccco1	-24%	-17%	-2%
O=C(O)C(S)[C@@H](S)C(=O)O (stereo partly drawn)	·	8%	0%
O=C(CSc1nc2c([nH]c3ccccc32)c(=O)n1-c1cccc(Cl)c1)N1CCCC1	·	-22%	11%
COc1ccc(C(=O)Nc2nc3ccccc3[nH]2)cc1OC	25µM*	?	?
CCCCCCOc1ccc(/C=C/C(=O)Nc2sc3c(c2C(=O)OC)CCC3)cc1OC	·	-1%	7%
O=S(=O)(O)c1ccc(N=Nc2ccccc2)cc1	2%[11.4 µM]	9%[9.22 µM]	2%[9.22 µM]
COc1cccc(-c2cc(C(=O)Nc3cccnc3Cl)no2)c1	·	-13%	-5%
CN(C)C(=O)c1ccc(-c2nccc(NCc3cccs3)n2)cc1	-1%[2.29 µM]	-13%	6%
COc1cccc(-c2nc(-c3ccc(Br)o3)no2)c1	·	13µM*	?
COc1cccc(N2C(=O)c3ccncc3C2=O)c1	1%	-4%	-1%
COc1ccc(CC(=O)Nc2ccc(-c3nnc(-c4ccccc4)o3)cc2)cc1OC	1%	6%	10%
Cc1ccc(C(=O)Nc2ccc(F)cc2)cc1S(=O)(=O)N1CCOCC1	·	-16%	-12%
COc1ccc2c(c1)-c1nc(NC(=O)c3ccco3)sc1CC2	-17%	-21%	-4%
CC(=O)O[C@@H]1[C@H]([N+]2(C)CCCCC2)C[C@@H]2[C@@H]3CC[C@@H]4C[C@@H](OC(C)=O)[C@H]([N+]5(C)CCCCC5)C[C@@]4(C)[C@H]3CC[C@]21C	1%	18%	-7%
O=C(Nc1ccc2c(c1)OCO2)c1cccc(Cl)c1	13µM*	?	?
CCCn1c(/C=C/c2ccccc2)nc2ccccc21	·	10µM*	13µM*
O=C(Nc1ccccc1F)c1ccc2c(Cl)c3c(nc2c1)CCC3	·	1.6µM*	1.3µM*
Cc1nnc(S(=O)(=O)c2ccc(N=Nc3c(N)nc(N)nc3N)cc2)s1	0%[11.4 µM]	11%[9.22 µM]	6%[9.22 µM]
Cc1ccccc1Nc1ncnc2c1cnn2-c1ccccc1	13µM*	9%	-25%
COC(=O)c1cc(C)nc2c1c(=O)nc(SCc1ccccc1C)n2C1CC1	·	2%	12%
CCC(=O)[C@@H](c1ccccc1)c1ccccn1	1%[11.4 µM]	5%[9.22 µM]	0%[9.22 µM]
SMILES	Luciferase inh	p53ts 39C kill	p53ts 32C kill
COc1ccc(CNC(=O)c2ccc(-c3nc(CSc4ccc(C)cc4)c(C)o3)cc2)cc1OC	·	13%	0%
O=S(=O)(Nc1ccc(Br)cc1)c1ccc2nc(-c3ccccc3)[nH]c2c1	·	?	10%
Cc1cccc(NS(=O)(=O)c2ccc3oc(=O)c4ncn(C)c4c3c2)c1C	·	-3%	4%
CCc1nnc(NC(=O)CSc2nc3c(cc2C#N)CCC3)s1	3.2µM*	2µM*	2µM*
CCn1c(SCc2ccccc2Cl)nc(=O)c2c(C(=O)OC)cc(C3CC3)nc21	·	13µM*	10%
COc1ccc(-c2cc(C(=O)N3CCOCC3)c3cc(C)ccc3n2)cc1	?	-17%	-12%
CCc1ccccc1NC(=O)C1CCCN(C(=O)c2cnn(-c3ccccc3)c2-n2cccc2)C1 (stereo not drawn)	·	-8%	7%
CCS(=O)(=O)c1oc(-c2ccc(F)cc2)nc1S(=O)(=O)c1ccccc1	·	2.5µM*	?
O=c1n(Cc2cc3c(cc2Cl)OCO3)c(=O)n2n1CC[C@H]1/C(=N\OC[C@@H](O)COCc3ccco3)[C@H]3O[C@@H]3[C@@H](O)[C@@H]12	0%[11.4 µM]	2%[9.22 µM]	11%[9.22 µM]
NC(=O)NC(=O)[C@H]1CCCC[C@@H]1C(=O)O	-1%[11.4 µM]	11%[9.22 µM]	10%[9.22 µM]
Cc1ccc(-c2cc3nc4c(c(=O)n3[nH]2)CCCC4)cc1	4µM*	?	?
Cn1c(/C=N/n2cnnc2)nc2ccccc21	2%	-1%	-4%
Oc1cccc2ccc(SSc3ccc4cccc(O)c4n3)nc12	0%[11.4 µM]	-2%[9.22 µM]	4%[9.22 µM]
CCN(CC)C(=O)Nc1ccc2c(c1)N(Cc1ccccc1)C(=O)c1ccccc1S2	·	8%	3%
CCOc1ccc2nc(N3CCC(C(=O)N4CCN(C(=O)c5ccco5)CC4)CC3)sc2c1	7.9µM*	?	?
CC(C)(C)NCc1cccn1-c1sc2c(c1C#N)CCCC2	1%	-12%	-11%
CCc1ccc(-n2nc(CO)c(C(=O)NC)n2)cc1	·	16µM*	?
O=C(O)[C@@H]1CCN(Cc2oc(CO)cc(=O)c2O)C1	3%[11.4 µM]	2%[9.22 µM]	3%[9.22 µM]
COc1ccc(-c2cc(C(=O)Nc3cccc(C(C)=O)c3)no2)cc1	-3%	-6%	-14%
CN(C)c1ccc(-c2nc(-c3cccs3)c(-c3cccs3)[nH]2)cc1	·	?	13%
O=C1O/C(=C\Br)CC[C@@H]1c1cccc2ccccc12	1%	20µM*	20µM*
O=C(Nc1ccc2nc(SCC(=O)N3CCc4ccccc43)sc2c1)c1cccc(F)c1	·	-20%	3%
COc1ccc2sc(NC(=O)c3ccco3)nc2c1	7.9µM*	10µM*	10µM*
COc1ccc(OCCn2c(=N)n(CCO)c3ccccc32)cc1	1%	-17%	-2%
CCOCC(=O)Nc1nc2ccc(OCC)cc2s1	-29%	-23%	-30%
SMILES	Luciferase inh	p53ts 39C kill	p53ts 32C kill
COc1ccc(NC(=O)Cn2c(SCc3ccc(F)cc3)nc3cccnc32)c(OC)c1	·	·	-27%
CCC1=C2CC[C@H]3C(=O)N(CC)C(=O)[C@H]3[C@H]2[C@@]2(C)C(=O)N(CC(=O)OC)C(=O)N2C1=O	·	1%	2%
COC(=O)C1C(=O)c2c([nH]c(C(=O)OC3CCCC3C)c2C)CC1C (stereo not drawn)	10µM*	-28%	?
Cc1nnc(SCc2cnc(-c3ccc(C(C)C)cc3)s2)n1C	0.5µM*	2µM*	1.6µM*
CCOc1ccc2nc(N3CCN(C(=O)c4ccc(S(=O)(=O)CC)cc4)CC3)sc2c1	·	-5%	2%
O=C(NCCc1ccccc1)C(=O)NCC(c1ccc2c(c1)OCO2)N1CCOCC1 (stereo not drawn)	·	-17%	-9%
COc1ccc(-c2cc(C(F)(F)F)nc(SCCC(=O)Nc3ccccc3F)n2)cc1	·	-1%	-2%
COc1cccc(C(=O)Nc2cccc(C(=O)OCc3cc(=O)n4c5c(sc4n3)CCCC5)c2)c1	·	-13%	-7%
Cc1ccc2c(c1)N(C(=O)CCC(=O)NCc1cccs1)CCO2	·	-12%	3%
O=c1cc(-c2ccc(O)c(O)c2)oc2cc(O)cc(O)c12	1%[11.4 µM]	·	·
NCCCCCCNS(=O)(=O)c1cccc2ccccc12	1%	-14%	5%
CCCCN(CC)C(=O)Nc1ccc2c(c1)N(C)C(=O)c1ccccc1S2	·	25µM*	0%
CCOC(=O)c1ccc(NC(=O)c2ccc(C)c(S(=O)(=O)N3CCOCC3)c2)cc1	-2%	?	16µM*

Bioassay records as filed in PubChem BioAssay.
